# Screening data as filed in PubChem.
# FLuc counter = qHTS profiling assay for firefly luciferase inhibitor/activator using purifed enzyme and Km concentrations of substrates (counterscreen for miR-21 project). Luciferin 4-monooxygenase (Photinus pyralis), P08659. purified FLuc, Km substrates, luminescence inhibition. Potency, µM (top dose mostly 57.5 µM), hits mostly inhibitors. 360,000 tested, 6.9% active. AID 588342, 2011; note: nearly all actives have a fitted effect of over 55% in size
# Target sequence (P08659 whole entry, looked up): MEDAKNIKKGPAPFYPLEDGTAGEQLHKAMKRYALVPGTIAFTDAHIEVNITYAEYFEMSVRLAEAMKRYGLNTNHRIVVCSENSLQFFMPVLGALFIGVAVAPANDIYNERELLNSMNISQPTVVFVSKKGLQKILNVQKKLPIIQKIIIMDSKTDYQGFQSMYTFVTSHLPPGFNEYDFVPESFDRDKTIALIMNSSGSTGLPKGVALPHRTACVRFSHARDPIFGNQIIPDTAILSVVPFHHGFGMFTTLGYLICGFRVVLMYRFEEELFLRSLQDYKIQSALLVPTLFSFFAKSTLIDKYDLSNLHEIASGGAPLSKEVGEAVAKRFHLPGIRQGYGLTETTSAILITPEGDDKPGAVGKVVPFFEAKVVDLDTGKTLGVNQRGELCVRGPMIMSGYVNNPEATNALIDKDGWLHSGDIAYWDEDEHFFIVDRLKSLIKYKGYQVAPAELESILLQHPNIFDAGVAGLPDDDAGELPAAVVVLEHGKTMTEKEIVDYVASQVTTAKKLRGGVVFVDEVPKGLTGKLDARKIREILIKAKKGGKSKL
#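 Purified P. pyralis luciferase (10nM final) with 10uM D-luciferin and 10uM ATP (Km levels) in 50mM Tris acetate pH 7.5, 10mM Mg acetate, 0.01% Tween-20, 0.05% BSA; qHTS 6-point titration, ~60 µM downward; luminescence read.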
# NPC1 prom act = qHTS Assay for NPC1 Promoter Activators; Huh7 NPC1 promoter luciferase reporter, 24 h; Potency, µM (series often up to 9.22 µM), most hits filed as activators; 320,000 tested, 2.4% active; AID 485313, 2010; note: nearly all actives have a fitted effect of over 60% in size
#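 Compounds in DMSO were transferred onto Huh7 NPC1-luciferase reporter cells pre-incubated 2 h; after 24 h at 37 °C, Amplite reagent was dispensed and luminescence recorded 10 min later.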
# SMN2 splice enh = qHTS Assay for Enhancers of SMN2 Splice Variant Expression. HEK293 SMN2-luciferase splicing reporter, luminescence, 30-36 h. Potency, µM (titrated, usually from 46.1 µM), usual class: activators. 210,000 tested, 2.8% active. AID 1458, 2008; note: nearly all actives have a fitted effect of over 55% in size
#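 qHTS luciferase splicing reporter: luminescence rises when SMN2 exon 7 is included in transfected HEK293 cells. Compound exposure lasted 30-36 h at 37C, with 4.5 mM final sodium butyrate as control, followed by a ONE-Glo read.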
# p53 reactivation = qHTS assay for re-activators of p53 using a Luc reporter | H1299 p53-A138V BP100-luciferase reporter, luminescence, 24 h | Potency, µM (series often up to 92.2 µM), hits mostly activators | 320,000 tested, 0.063% active; note: nearly all actives have a fitted effect of over 45% in size
#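 p53-null H1299 cells stably carrying temperature-sensitive p53-A138V and a BP100-luciferase reporter were pinned with compounds (4-point, 1:5 series) and held 24 hrs at 37 deg C. Luminescence was read 10 min after detection reagent.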
# ELG1 genotoxic = qHTS screen for small molecules that induce genotoxicity in human embryonic kidney (HEK293T) cells expressing luciferase-tagged ELG1; AID 504466, 2011; Potency, µM (highest dose often 46 µM), actives largely listed as activators; HEK293T ELG1-luciferase reporter, luminescence, 16 h; 330,000 tested, 1.3% active; note: nearly all actives have a fitted effect of over 60% in size
#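 Genotoxicity was scored as increased ELG1-luciferase reporter signal, measured by ONE-Glo luminescence (30 min, room temperature). Compound or vehicle exposure of the HEK293T reporter cells lasted 16 hr at 37°C.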
# Rab9 prom act = qHTS Assay for Rab9 Promoter Activators | AID 485297, 2010 | 320,000 tested, 2.8% active | Potency, µM (titrated, usually from 9.22 µM), most hits filed as activators | Huh7 Rab9 promoter-luciferase reporter, luminescence, 24 h; note: nearly all actives have a fitted effect of over 60% in size
#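 Luminescence read-out: Huh7 cells stably expressing Rab9-luciferase, treated 24 h with compound at 37 °C, then lysed with luciferase reagent for 10 min at ambient before reading.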
# Hits are given with their value; - = inactive; ? = inconclusive; . = no result given; [ ] = remark or other dose. Compounds with a hit are over-represented: about 7.4% of the library has one in this group of screens. Calls come from the whole dose curve; as a rule, active = well fitted curve in the direction sought with a large enough effect; inconclusive = small, poorly fitted or top-dose-only effect, or another doubt; inactive = no such curve, though single readings can be large; an effect the other way counts as inactive or inconclusive.
SMILES,FLuc counter,NPC1 prom act,SMN2 splice enh,p53 reactivation,ELG1 genotoxic,Rab9 prom act
O=C(CCOc1ccccc1)N(Cc1cccnc1)c1nc2c(Cl)cccc2s1,-,.,.,.,.,.
O=C(O)CCCn1cc(NC(=O)c2sc3ccccc3c2Cl)cn1,27µM,-,.,-,-,-
Cc1ccc(C)c(Cn2nnc(C(=O)NCc3ccc(Cl)cc3Cl)c2N)c1,-,.,-,.,.,.
c1ccc(CNc2nc3ccccc3[nH]2)cc1,6.75µM,-,?,-,?,?
CCN1C(=O)/C(=C\c2cccc(OC(=O)c3ccco3)c2)SC1=S,-,-,.,-,-,-
COc1cc(OC)cc(C(=O)Nc2ccc(-c3nc4ccccc4o3)cc2)c1,-,-,-,-,-,-
O=C(CSc1nc2ccccc2nc1Cc1ccc(Cl)cc1)N1CCN(c2ccccc2F)CC1,-,.,.,.,.,.
CC(C)CC(C(=O)NCc1ccc(F)cc1)N1Cc2ccccc2C1=O (stereo not given),-,.,.,.,.,.
O=C(Nc1ccc(N2CCCC2)c(Cl)c1)c1ccc(Br)o1,5.36µM,3.55µM,11.2µM,?,?,2.82µM
Oc1ccc2ccccc2c1C=NCc1cn2ccsc2n1,19µM,-,-,-,-,-
CCc1nnc(NS(=O)(=O)c2ccc(NC(=O)c3ccc(Br)cc3)cc2)s1,26.9µM,-,.,-,-,-
S=C(Nc1ccc(Cl)cc1)NC1CCCCC1,15.1µM,-,.,-,-,-
O=C(OCC(=O)c1c[nH]c2ccccc12)C1=COCCO1,15.1µM,?,?,?,?,3.55µM
CC(=O)Nc1ccc(N=Nc2c(C)[nH]n(C(N)=S)c2=O)cc1,15.1µM,-,-,-,?,?
Cc1cc(OCCN2CCN(S(=O)(=O)c3ccccc3F)CC2)ccc1C(C)C,-,-,.,-,-,-
CCCc1cc(=O)[nH]c(SCC(=O)NC(=O)NC2CCCC2)n1,-,-,.,-,-,-
COc1cccc(C(=O)Nc2cc(NC(=O)c3cccs3)ccc2C)c1,12µM,-,.,-,-,-
O=C(COc1ccccc1Cl)Nc1ccccc1OCc1cc(=O)n2ccccc2n1,19µM,.,.,.,.,.
Clc1ccc(/C=C/c2nc3ccccc3[nH]2)cc1,0.076µM,0.1µM,0.79µM,-,0.58µM,0.2µM
COc1ccc(-c2cn3nc(N4CCCC(C(=O)NCc5ccccc5OC)C4)sc3n2)cc1 (stereo not given),17µM,.,.,.,.,.
O=C(Nc1ncc(Cc2cccc(Cl)c2)s1)c1cccs1,15.1µM,?,-,?,-,?
Cc1ccc(C(=O)n2nc(C)c(S(=O)(=O)N3CCCCCC3)c2C)cc1C,-,.,.,.,.,.
O=C(COC(=O)c1ccccc1Cc1ccccc1)Nc1ccc(SC(F)F)cc1,6.01µM,?,.,?,?,2.82µM
CC1CC(C)CN(C(=O)C2CCN(C(=O)Nc3ccccc3)CC2)C1 (stereo not given),-,-,.,-,-,-
Cc1cc(N/N=C/c2ccc(O)cc2O)nc(N2CCOCC2)n1,7.6µM,-,.,-,-,-
SMILES,FLuc counter,NPC1 prom act,SMN2 splice enh,p53 reactivation,ELG1 genotoxic,Rab9 prom act
COc1ccc(OCc2cc(C(=O)N3CCN(CC(=O)N(C)C)CC3)no2)c(Cl)c1,-,-,.,-,-,-
COc1ccc(C(=O)N2CCc3ccccc32)cc1,?,-,11.2µM,-,?,?
O=C(COc1ccc(S(=O)(=O)N2CCOCC2)cc1)NCCN1CCOCC1,-,-,.,-,-,-
COc1ccc2nc(NCCO)[nH]c2c1,-,-,-,-,-,-
COc1ccc(CNCc2cccc3ccccc23)cc1,-,-,.,-,-,-
CC1CCCC(C)N1CCNC(=O)CCc1nnc2n(Cc3ccccc3)c(=O)c3ccccc3n12 (stereo not given),-,-,.,-,-,-
O=c1cc(/C=C/c2ccccc2)oc2ccccc12,6µM,?,11µM,?,2.6µM,2.2µM
CCc1nc2sc3c(c2c(=O)n1N)CCC3,-,-,-,-,-,-
O=C(Nc1ccc(OC(=O)c2ccco2)cc1)c1ccco1,4.78µM,-,-,-,-,-
CCN(CC(=O)Nc1ccc(OC)cc1)CC(=O)N1CC(=O)Nc2ccccc21,.,-,.,-,-,-
CCc1cccc(NC(=O)Cn2c(C(=O)OC)cc3occc32)c1,-,.,-,.,.,.
CC(=O)N1N=C(c2ccc(C)cc2)OC1c1ccc(Br)cc1 (stereo not given),-,-,.,-,-,-
O=C(/C=C/c1ccc(O)c(O)c1)OCCc1ccccc1,.,-,16µM,.,.,-
O=C(N/N=C/c1ccc(Cl)cc1)c1ccc2c(c1)OCO2,3.4µM,-,.,?,?,-
CCOc1ccccc1Nc1ncnc2c1c(-c1ccccc1)cn2-c1ccc(OC)cc1,-,.,.,.,.,.
Cc1ccccc1OCC(=O)N/N=C/c1ccccn1,-,-,-,-,-,-
C/C(=N\NC(=O)c1cc2ccccc2cc1O)c1cc2ccccc2o1,15.1µM,-,.,-,-,-
O=C(O)c1cccc(N/N=C/c2cc(Br)cc(Br)c2O)c1,23.9µM,?,-[1.84 µM],?,?,2.82µM
O=c1c2c([N+](=O)[O-])cc([N+](=O)[O-])cc2sn1-c1ccc(Br)cc1,21µM,-,-,-,-,-
O=C(/C=C/c1ccc(Cl)cc1Cl)c1nc2ccccc2[nH]1,0.24µM,-,-,-,-,-
CC(C)(C)NC(=S)Nc1ccc(Br)cc1,19µM,-,-,?,-,-
CN(C(=O)CSc1nc(-c2ccccc2)no1)c1ccc(F)cc1,-,.,.,.,.,.
CCn1c(=S)[nH]c2cc(S(=O)(=O)N3CCCCC3)ccc21,-,-,.,-,9.2µM,-
COc1cc(NC(=O)CSc2nc(-c3ccco3)cc(C(F)(F)F)n2)cc(OC)c1OC,-,.,-,.,.,.
CC(=O)N1[C@H](Cc2ccccc2)C=C[C@]1(C)C(=O)O,.,.,-,.,.,.
COc1cccc(C(=O)Nc2ccc3c(c2)OCO3)c1OC,9.5µM,1.4µM,.,?,?,1.6µM
Cc1ccccc1C(=O)N/N=C/c1ccncc1,?,-,-,-,-,-
O=C(Nc1nnc(Cc2ccccc2)s1)c1ccccc1,-,3.2µM,.,.,?,?
CC(C)NC(=O)CN(C(=O)CCC(=O)Nc1nccs1)c1ccc(C(C)C)cc1,-,-,.,.,-,-
